Source: PubChem (National Center for Advancing Translational Sciences (NCATS))
Menin-MLL FL inh – inhibitors of human menin-MLL interaction, wild-type MLL peptide | FP activity change, % at 61.4 µM | Fluorescence polarization, fluorescein-MLL peptide displacement from menin | 290,000 tested, under 10 active; active = well fitted curve in the direction sought with a large enough effect in the polarisation, not every such curve was filed as active; inconclusive = small, poorly fitted or top-dose-only effect, or effect the other way, or a change in a side signal; inactive = no such curve, though single readings can be large or run the other way; the % refers to the polarisation; also: % of control where 0% means no effect
Menin MLL FP TR – displaces Texas Red mutant MLL peptide from human menin; Potency, µM (titrated, usually from 61.6 µM), for the others: at the highest dose FP activity change, negative = inhibition, usual class: inhibitors; Menin + Texas Red MLL mutant peptide, fluorescence polarization; O00255; AID 1768; hit rate 0.23% among 270,000; active = well fitted inhibition curve with a large enough effect in the polarisation, with a control signal flat, not every such curve was filed as active; inconclusive = small, poorly fitted or top-dose-only effect, or effect the other way, or a change in a side signal; inactive = no such curve, though single readings can be large or run the other way; the % refers to the polarisation; also: potency is read from the fitted curve at half-maximal effect; % of control where 0% means no effect
CXXC DNA block – MLL CXXC-DNA interaction inhibition. Q03164. MLL-CXXC / FITC-HOXA9 DNA fluorescence polarization. hit rate 0.037% among 290,000. Potency, µM (highest dose often 115 µM), without a hit: top-dose activity change, negative = inhibition, usual class: inhibitors; active = well fitted inhibition curve with a large enough effect in the polarisation, with a control signal flat, not every such curve was filed as active; inconclusive = small, poorly fitted or top-dose-only effect, or effect the other way, or a change in a side signal; inactive = no such curve, though single readings can be large or run the other way; the % refers to the polarisation; also: potency is read from the fitted curve at half-maximal effect
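Purified MLL-CXXC (added from a 7 uM solution) was preincubated 5 min at ambient with pinned compounds in 50 mM Tris-HCl pH 7.5, 50 mM NaCl, 1 mM DTT, 0.05% BSA. Fluorescein-labeled HOX-A9 DNA (50 nM solution) followed, 30 min, then polarization read.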
p53 reactivator – mutant p53 re-activation in reporter cells | Potency, µM (titrated, usually from 92.2 µM), inactives show at the top dose activity change, positive = activation, actives largely listed as activators | hit rate 0.063% among 320,000 | H1299 p53-A138V BP100-luciferase reporter, luminescence, 24 h | AID 504706; active = well fitted activation curve with a large enough effect; inconclusive = small, poorly fitted or top-dose-only effect; inactive = no such curve, though single readings can be large or run the other way; also: potency is read from the fitted curve at half-maximal effect; % of control where 0% means no effect; nearly all actives have a fitted effect of over 45% in size
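p53-null H1299 cells stably carrying temperature-sensitive p53-A138V and a BP100-luciferase reporter were pinned with compounds (4-point, 1:5 series) and held 24 hrs at 37 deg C. Luminescence was read 10 min after detection reagent.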
ClpP mod – qHTS Assay for Activators of ClpP; ATP-dependent Clp protease proteolytic subunit (Bacillus subtilis (strain 168)), P80244; purified B. subtilis ClpP, FRET peptide cleavage, 20 min; Potency, µM (top dose mostly 57.5 µM), for inactives: at the top dose activity change, negative = active; hit rate 1.9% among 340,000; AID 651965, 2013; active = well fitted falling curve with a large enough effect; inconclusive = small, poorly fitted or top-dose-only effect; inactive = no such curve, though single readings can be large or run the other way; also: potency is read from the fitted curve at half-maximal effect; the source files actives as falling curves though it sought activators and does not explain the sign; nearly all actives have a fitted effect of over 65% in size
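FRET quenching reversal measured ClpP activation: 10 microg/mL B. subtilis ClpP at pH 8 with the FRET-FV decapeptide, read at 430 nm after 320 nm excitation. The 20-min minus 0-min signal was scaled between DMSO/no-enzyme wells and ADEP (5.8 microM final).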
The depositor's hits bear a star; ? = inconclusive; . = not tested or not shown; [ ] = remark or other dose. Shown is part of a subset that was picked to be rich in hits.

SMILES | Menin-MLL FL inh | Menin MLL FP TR | CXXC DNA block | p53 reactivator | ClpP mod
O=C(NCc1ccc(F)cc1)c1cnc(N2CCOCC2)c2ccccc12 | . | . | . | . | -9%
CCOC(=O)c1[nH]c2ccc(OCC)cc2c1NC(=O)CN1CCCC(C)C1 (stereo not given) | -2 | 1% | -3% | 5% | 14µM*
Cn1cc(S(=O)(=O)N2CCCCCC2)cc1C(=O)Nc1ccc(Cl)c(C(F)(F)F)c1 | . | . | . | . | 6%
COc1cc(Cl)ccc1OCc1cc(C(=O)NC(C)Cc2cccnc2)no1 (stereo not given) | . | . | 9% | 10% | 28µM*
CC(=O)N(Cc1cccnc1)c1cccc(-c2nc3ccccc3s2)c1 | 2 | -21% | 0% | -2% | 14µM*
COc1cccc(-c2nc(N3CCNCC3)c3ccccc3n2)c1 | 1 | 13% | . | . | .
CCCN1CNc2c(c(=O)[nH]c(=S)n2CCC(C)C)C1 | . | . | . | . | -2%
O=C(O)c1c(Cl)c(Cl)c(Cl)c(Cl)c1C(=O)N1CCCCCC1 | -6 | 4% | -2% | 1% | 32µM*
NC(=O)COc1ccc2cc(-c3ccc(F)cc3)c(=O)oc2c1 | -2 | -12% | 0% | ? | .
COc1cc(COc2ccc3c(C)c(Cc4ccccc4)c(=O)oc3c2C)cc(OC)c1OC | -1 | -21% | -7% | 7% | 16µM*
Cc1cc(C(=O)CSc2nc3ccccc3o2)c(C)n1CC1CCCO1 (stereo not given) | -1 | -4% | ? | ? | 28µM*
CC(C)NCC(=O)NC12CC3CC(CC(C3)C1)C2 | 0 | -2% | -5% | -3% | 16µM*
CC(C)Cc1cc(-c2ccco2)c(C#N)c(N)n1 | 8 | -9% | 1% | 2% | 3.2µM*
COC(=O)c1[nH]c2ccc(Cl)cc2c1NC(=O)Oc1ccccc1 | 3 | ? | 0% | ? | 10µM*
Cc1c(C(=O)Nc2ccccc2)sc2nc[nH]c(=O)c12 | 0 | 8% | 11% | 19% | -11%
CCC[C@@H]1NC(=O)[C@@H](NC(C)=O)CSSC[C@@H](C(N)=O)NC(=O)CNC(=O)[C@H](Cc2c[nH]c3ccccc23)NC(=O)[C@H](CCCN=C(N)N)NC(=O)[C@H](Cc2ccc3ccccc3c2)NC(=O)[C@H](Cc2cnc[nH]2)NC(=O)[C@H](CCCN=C(N)N)NC1=O | -3 | 1% | . | . | .
Cc1ccc(S(=O)(=O)N2CCN(c3nc(-n4cncn4)nc4ccccc34)CC2)cc1 | . | . | . | . | 4%
CCC(=O)Nc1c(S(=O)(=O)c2ccc(C)cc2)c2nc3ccccc3nc2n1C(C)c1ccccc1 (stereo not given) | 0 | -2% | 7% | -16% | 20µM*
CCc1cc(=O)oc2cc(OCC(N)=O)c(Cl)cc12 | 8 | . | 7% | 2% | 32µM*
COC(=O)N1C2CC3(C)CC(=O)CC1(C)C3c1ccccc12 (stereo not given) | 0[11.7 µM] | 1%[11.7 µM] | . | . | .
CCc1nc(N)c(C#N)c(-c2ccccc2OC)c1C | 4 | -17% | 7% | -2% | 28µM*
CN(C)CCNC(=O)c1ccc2c(c1)NC(=O)C(CS(=O)(=O)Cc1cccc(Br)c1)N2 (stereo not given) | . | . | . | . | 32µM*
Nc1ccc2oc(=O)ccc2c1I | 1 | 5% | . | . | .
Cc1nn(CCc2nn[nH]n2)c2nc(-c3ccc(Br)cc3)cc(C(F)(F)F)c12 | 5 | ? | 13% | 4% | .
COc1c(N2CCN(C(=S)Nc3ccccc3)C(C)C2)c(F)cc2c(=O)c(C(=O)O)cn(C3CC3)c12 (stereo not given) | 2 | -3% | -6% | -8% | .
SMILES | Menin-MLL FL inh | Menin MLL FP TR | CXXC DNA block | p53 reactivator | ClpP mod
OC[C@H]1OC(O)(CN2CCOCC2)[C@H](O)[C@@H]1O (stereo not given in full) | -1 | -7% | . | . | .
COc1ccc(/C=c2\[nH]c(=O)/c(=C/c3ccc(OC)cc3)[nH]c2=O)cc1 | . | . | . | . | -1%
C[C@H]1CN([C@@H](C)CO)S(=O)(=O)c2ccc(/C=C/c3ccccc3)cc2O[C@H]1CN(C)C(=O)NC1CCCCC1 | . | . | . | . | 35µM*
COc1cc2c(cc1NC(=O)COC(=O)[C@@H](NC(=O)c1ccccc1F)C(C)C)oc1ccccc12 | 1 | 5% | -4% | ? | 5.6µM*
O=C(c1cccc(Cl)c1Cl)N(Cc1ccco1)Cc1cccs1 | . | . | . | . | -3%
CN(C)c1ccc(/C=C2\NC(=O)NC2=O)cc1 | . | . | . | . | -1%
Cc1ccc(-c2csc3ncnc(Sc4nnnn4C4CC4)c23)cc1 | . | . | . | . | -4%
